Reference: PubChem BioAssay (NCATS)
Records with an inconclusive call do not appear. Unless noted, calls follow the shape of the dose curve; as a rule, active = well fitted curve in either direction with a large enough effect (not every such curve was filed as active); inconclusive = small, poorly fitted or top-dose-only effect, or another doubt; inactive = flat fitted curve, though single readings scatter.

Target: Glucocorticoid receptor (Homo sapiens) (UniProt P04150)
Experiment: GR-GFP Redistribution (AID 450;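 active = compounds whose dose series gives a full or clear partial fitted curve of increased nuclear translocation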; also: potency is read from the fitted curve at half-maximal effect)
Settings: U2OS GR-GFP nuclear translocation, laser cytometry, 2 h

Glucocorticoid receptor (Homo sapiens), sequence (P04150 whole entry, looked up): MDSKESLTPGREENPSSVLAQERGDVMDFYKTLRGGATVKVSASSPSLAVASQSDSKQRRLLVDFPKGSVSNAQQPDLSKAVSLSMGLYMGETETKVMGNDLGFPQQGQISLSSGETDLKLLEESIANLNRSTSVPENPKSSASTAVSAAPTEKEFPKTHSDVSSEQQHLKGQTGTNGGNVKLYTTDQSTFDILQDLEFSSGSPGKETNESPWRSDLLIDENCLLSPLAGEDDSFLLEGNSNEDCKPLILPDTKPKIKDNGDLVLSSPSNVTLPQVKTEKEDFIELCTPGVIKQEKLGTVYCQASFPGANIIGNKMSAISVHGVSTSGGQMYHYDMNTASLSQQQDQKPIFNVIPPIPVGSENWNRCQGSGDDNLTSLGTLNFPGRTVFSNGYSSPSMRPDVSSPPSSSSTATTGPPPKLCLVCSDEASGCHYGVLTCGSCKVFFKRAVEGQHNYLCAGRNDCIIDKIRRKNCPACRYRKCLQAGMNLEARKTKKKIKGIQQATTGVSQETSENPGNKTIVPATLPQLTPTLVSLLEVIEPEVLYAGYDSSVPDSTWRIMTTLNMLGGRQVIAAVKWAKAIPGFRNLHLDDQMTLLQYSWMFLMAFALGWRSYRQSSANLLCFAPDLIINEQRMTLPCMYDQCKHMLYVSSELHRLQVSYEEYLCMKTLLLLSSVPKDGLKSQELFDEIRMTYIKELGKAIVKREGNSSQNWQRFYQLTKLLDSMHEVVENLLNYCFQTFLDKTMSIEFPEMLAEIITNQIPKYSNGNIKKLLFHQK

Potency, inactive:
Cc1cnc(CNc2ncncc2-c2ccccc2CN(C)C)cn1 > 46 µM
COc1ccccc1CNc1ncncc1-c1ccccc1C > 46 µM
CCNc1ncc2ncc(=O)n(C[C@H]3CCCO3)c2n1 > 9.22 µM
CN(C)C(=O)c1ccc(-c2nc(NCc3ccccc3)c3ccccc3n2)cc1 > 46 µM
CN(C)C(=O)c1ccc(-c2nc(NCc3cccs3)c3ccccc3n2)cc1 > 46 µM
c1ccc(Nc2ncnc3ccc(-c4cccnc4)cc23)cc1 > 46 µM
CN(C)Cc1ccccc1-c1ccc2ncnc(N3CCOCC3)c2c1 > 46 µM

Target: Glucocorticoid receptor (Homo sapiens) (UniProt P04150)
Experiment: GR-EFC Redistribution (AID 451; calls by dose curve; also: potency is read from the fitted curve at half-maximal effect)
Settings: CHO-K1 GR-EFC translocation, beta-gal luminescence, 2 h
Procedure, shortened: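 CHO-K1 cells expressing nuclear EA and GR-ED fragments of b-gal; compounds titrated up to 46 uM final, 2 h at 37 C. GR nuclear translocation read as complemented b-gal luminescence after 1 h RT detection.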

Potency, inactive:
COc1ccc(C(=O)N2CCC3(CC2)CCN(c2ccncc2)CC3)cc1 > 46 µM
CC(C)CN1CC2(CCN(C(=O)c3csnn3)CC2)C1 > 46 µM
Cn1cccc1C(=O)N1CCC2(CCCN(C(=O)Nc3cccc(F)c3)C2)CC1 > 46 µM
Cc1cnc(CNc2ncncc2-c2ccccc2CN(C)C)cn1 > 46 µM
COc1ccccc1CNc1ncncc1-c1ccccc1C > 46 µM
CS(=O)(=O)N1CCC2(CC1)CN(c1ccccc1)C2 > 46 µM
O=C(c1cnccn1)N1CCC2(CC1)CCN(c1ccncc1)CC2 > 46 µM
O=C(c1cnccn1)N1CCC2(CCCN(Cc3ccccc3)C2)CC1 > 46 µM
COc1ccccc1CN1CCC2(CC1)CCN(C(=O)c1ccco1)CC2 > 46 µM
CN(C)C(=O)c1ccc(-c2nc(NCc3ccccc3)c3ccccc3n2)cc1 > 46 µM
O=C(c1cccc(F)c1)N1CCC2(CCCN(c3ccccn3)C2)CC1 > 46 µM
CC(C)CN1CCCC2(CCN(C(=O)c3cnccn3)CC2)C1 > 46 µM
CN1CCC2(CC1)CCN(C(=O)c1cccc(F)c1)CC2 > 46 µM
CC(C)CN1CC2(CCN(S(=O)(=O)c3ccccc3)CC2)C1 > 46 µM
CN(C)C(=O)c1ccc(-c2nc(NCc3cccs3)c3ccccc3n2)cc1 > 46 µM
N#Cc1ccc(CN2CC3(CCN(C(=O)c4cnccn4)CC3)C2)cc1 > 46 µM
CC(C)NC(=O)N1CC[C@@]2(CCCN(S(=O)(=O)c3ccccc3)C2)C1 > 46 µM
O=C(c1cccc(F)c1)N1CCC2(CC1)CN(c1ccccn1)C2 > 46 µM
COc1ccc(C(=O)N2CCC3(CCN(Cc4ccc(C#N)cc4)CC3)CC2)cc1 > 46 µM
O=C(c1cccc(F)c1)N1CCC2(CCCN(C(c3ccccc3)c3ccccc3)C2)CC1 > 46 µM
O=C(c1ccncc1)N1CCC2(CC1)CN(c1ccccn1)C2 > 46 µM
COc1ccccc1CN1CCC2(CC1)CCN(S(C)(=O)=O)CC2 > 46 µM
Cn1cccc1C(=O)N1CCC[C@@]2(CCN(C(=O)Nc3cccc(F)c3)C2)C1 > 46 µM
CC(C)CN1CC[C@@]2(CCCN(C(=O)c3ccco3)C2)C1 > 46 µM
COc1ccccc1CN1CCCC2(CCN(S(=O)(=O)c3ccccc3)CC2)C1 > 46 µM
Cn1cccc1C(=O)N1CCC2(CCCN(C(c3ccccc3)c3ccccc3)C2)CC1 > 46 µM
COC(=O)N1CCC2(CC1)CN(c1ccc(-c3ccccc3)cc1)C2 > 46 µM
COCC(=O)N1CCC2(CCCN(Cc3ccc(C#N)cc3)C2)CC1 > 46 µM
COCC(=O)N1CCC2(CC1)CCN(c1ncccn1)CC2 > 46 µM
COC(=O)N1CCC2(CCCN(C(=O)Nc3cccc(C#N)c3)C2)CC1 > 46 µM
c1ccc(Nc2ncnc3ccc(-c4cccnc4)cc23)cc1 > 46 µM
O=C(c1csnn1)N1CCC2(CCN(Cc3cc(C(F)(F)F)cc(C(F)(F)F)c3)CC2)CC1 > 46 µM
CN(C)Cc1ccccc1-c1ccc2ncnc(N3CCOCC3)c2c1 > 46 µM
O=S(=O)(c1ccccc1)N1CCC2(CC1)CN(c1ccncc1)C2 > 46 µM
COC(=O)N1CCC2(CCCN(c3ccccn3)C2)CC1 > 46 µM
CC(=O)N1CCC2(CCCN(Cc3ccc(C#N)cc3)C2)CC1 > 46 µM
COc1ccccc1CN1CCC2(CC1)CCN(C(=O)c1cccc(F)c1)CC2 > 46 µM

Target: Mitogen-activated protein kinase 10 (Mus musculus) (UniProt Q61831)
Experiment: JNK3 AlphaScreen Assay (AID 530);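 also: kinase came from lysate of stimulated human HepG2 cells; signal reports phosphorylation of biotinylated GST-cJun 1-79 at Ser73 with 10 µM ATP; % is scaled to controls: 0 for no effect and ±100 for the full control effect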
Settings: JNK3 lysate, c-Jun phosphorylation; series mostly up to 57.1 µM; activity change, negative = inhibition: at the top concentration
Procedure, shortened: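 Pre-activated (IL-1β/TNFα) JNK3 in HepG2 lysates phosphorylates biotin-GST-cJun(1-79), 10 uM ATP; anti-phospho-cJun(Ser73) AlphaScreen read at room temperature, pH 7.6 Tris buffer. Compounds pre-incubated 15 min as titrations.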

Activity change, negative = inhibition, inactive:
COc1ccc(C(=O)N2CCC3(CC2)CCN(c2ccncc2)CC3)cc1 -3.35%
CC(C)CN1CC2(CCN(C(=O)c3csnn3)CC2)C1 5.81%
Cn1cccc1C(=O)N1CCC2(CCCN(C(=O)Nc3cccc(F)c3)C2)CC1 -22.4%
Cc1cnc(CNc2ncncc2-c2ccccc2CN(C)C)cn1 7.81%
COc1ccccc1CNc1ncncc1-c1ccccc1C 1.93%
CS(=O)(=O)N1CCC2(CC1)CN(c1ccccc1)C2 3.83%
O=C(c1cnccn1)N1CCC2(CC1)CCN(c1ccncc1)CC2 -3.15%
CCNc1ncc2ncc(=O)n(C[C@H]3CCCO3)c2n1 -12%
O=C(c1cnccn1)N1CCC2(CCCN(Cc3ccccc3)C2)CC1 2.97%
COc1ccccc1CN1CCC2(CC1)CCN(C(=O)c1ccco1)CC2 -2.54%
CN(C)C(=O)c1ccc(-c2nc(NCc3ccccc3)c3ccccc3n2)cc1 -4.68%
O=C(c1cccc(F)c1)N1CCC2(CCCN(c3ccccn3)C2)CC1 1.13%
CC(C)CN1CCCC2(CCN(C(=O)c3cnccn3)CC2)C1 -2.27%
CN1CCC2(CC1)CCN(C(=O)c1cccc(F)c1)CC2 1.8%
CC(C)CN1CC2(CCN(S(=O)(=O)c3ccccc3)CC2)C1 5.23%
CN(C)C(=O)c1ccc(-c2nc(NCc3cccs3)c3ccccc3n2)cc1 -12%
N#Cc1ccc(CN2CC3(CCN(C(=O)c4cnccn4)CC3)C2)cc1 2.18%
CC(C)NC(=O)N1CC[C@@]2(CCCN(S(=O)(=O)c3ccccc3)C2)C1 3.39%
COc1ccc(C(=O)N2CCC3(CCN(Cc4ccc(C#N)cc4)CC3)CC2)cc1 0.819%
O=C(c1cccc(F)c1)N1CCC2(CCCN(C(c3ccccc3)c3ccccc3)C2)CC1 -8.07%
O=C(c1ccncc1)N1CCC2(CC1)CN(c1ccccn1)C2 -6.94%
COc1ccccc1CN1CCC2(CC1)CCN(S(C)(=O)=O)CC2 3.26%
Cn1cccc1C(=O)N1CCC[C@@]2(CCN(C(=O)Nc3cccc(F)c3)C2)C1 -2.83%
CC(C)CN1CC[C@@]2(CCCN(C(=O)c3ccco3)C2)C1 1.37%
COc1ccccc1CN1CCCC2(CCN(S(=O)(=O)c3ccccc3)CC2)C1 0.272%
Cn1cccc1C(=O)N1CCC2(CCCN(C(c3ccccc3)c3ccccc3)C2)CC1 -26.3%
COC(=O)N1CCC2(CC1)CN(c1ccc(-c3ccccc3)cc1)C2 0.584%
COCC(=O)N1CCC2(CCCN(Cc3ccc(C#N)cc3)C2)CC1 1.34%
COCC(=O)N1CCC2(CC1)CCN(c1ncccn1)CC2 -1.13%
O=C(c1ccncc1)N1CCC2(CCCN(Cc3nccs3)C2)CC1 1.44%
COC(=O)N1CCC2(CCCN(C(=O)Nc3cccc(C#N)c3)C2)CC1 -17.9%
c1ccc(Nc2ncnc3ccc(-c4cccnc4)cc23)cc1 1.69%
O=C(c1csnn1)N1CCC2(CCN(Cc3cc(C(F)(F)F)cc(C(F)(F)F)c3)CC2)CC1 -0.00913%
CN(C)Cc1ccccc1-c1ccc2ncnc(N3CCOCC3)c2c1 -1.59%
O=S(=O)(c1ccccc1)N1CCC2(CC1)CN(c1ccncc1)C2 -4.18%
COC(=O)N1CCC2(CCCN(c3ccccn3)C2)CC1 -6.06%
CC(=O)N1CCC2(CCCN(Cc3ccc(C#N)cc3)C2)CC1 -0.932%
COc1ccccc1CN1CCC2(CC1)CCN(C(=O)c1cccc(F)c1)CC2 3.57%
